Measured values reported in PubChem BioAssay (NCI).
“And” between values parts separate entries of the source, which are not always exact repeats. Identical values can stand only once. This is part of a sample that, as a whole, favours compounds with a hit. Of some 83,000 tested, about 20% had one in any assay.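 Growth was measured after 48 h exposure to one concentration of compound in 96-well plates. Values under 10 count as active.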 A number with no mark means an inactive call. The source made the active and inactive calls.

System: MDA-MB-468 breast
Assay: NCI-60 one-dose screen, 48 h (100 = growth as untreated, 0 = no growth, -100 = all killed)
Conditions: 10 µM unless noted

| Compound | growth |
| --- | --- |
| O=C(Nc1cccc2c1C(=O)c1cccc(Nc3cccc4c3C(=O)c3cccc(NC(=O)c5ccccc5)c3C4=O)c1C2=O)c1ccccc1 | 126% |
| O=c1ccn(C2OC(CO)C(O)C2F)c(=O)[nH]1 (stereo not given) | 105% |
| COC(=O)c1cc(Nc2ccc(O)c3c2C(=O)c2c([N+](=O)[O-])ccc(O)c2C3=O)cc(C(=O)OC)c1 | 71.9% |
| CS(=O)(=O)c1nccc(-c2c(-c3ccc(F)c(OCc4ccc(F)cc4)c3)nc3sccn23)n1 | -37.2% (active) |
| CC1(C)CC2=C3C=C[C@@H]4[C@@]5(C)CCC(=O)C(C)(C)[C@@H]5CC[C@@]4(C)[C@]3(C)CC[C@@]2(C(=O)O)CC1=O | 74.2% |
| CC1NC(=S)NC(=O)/C1=C/c1cc(=O)oc2c1ccc1ccccc12 (stereo not given) | 103% |
| NC(=O)NO | 109% |
| COc1cc2nc(N3CCC[C@@H](NC(=O)C4COc5ccccc5O4)C3)nc(N)c2cc1OC (stereo not given in full) | 108% and 103% |
| O=C(CSc1nnc(-c2ccccc2)o1)Nc1ccc(C(=O)/C=C/c2ccccc2)cc1 | 58.3% |
| Cc1nn(-c2ccc(-c3ccc(OC(F)(F)F)cc3)cc2)c2nc(-c3ccccc3)nc(N)c12 | 82.6% |
| N=c1c2c(=N)n3c(nc2nc2n1-c1ccccc1Sc1ccccc1-2)sc1cc(Cl)ccc13 | -11.8% (active) |
| COc1ccc(NC(=O)c2c(Nc3ccc(OC)cc3OC)n[nH]c2N)c(OC)c1 | 82.3% |
| Cc1cc(C)c2nc(Nc3nc(C)c(C)c(=O)[nH]3)nc(C)c2c1 | -35.8% (active) |
| Cn1cc(-c2nonc2-c2c[nH]c3ccccc23)c2cccnc21 | -12.9% (active) |
| COc1ccc(C2CC(c3cccc(OCCCCOc4cccc(C5=NN(C(C)=O)C(c6ccc(OC)cc6)C5)c4)c3)=NN2C(C)=O)cc1 (stereo not given) | 23.7% |
| COc1ccccc1S(=O)(=O)Nc1ccc2c3c(cc(-c4cnn(C5CC5)c4)nc13)C(=O)N2C | 50.9% |
| CNC(=O)c1ccc(C)c(-n2c(C)cc(OCc3ccc(F)cc3F)c(Br)c2=O)c1 | 53.4% and 63.5% |
| CC1=NN(c2ccc(S(=O)(=O)O)cc2)C(=O)C1N=Nc1ccc(-c2ccc(N=Nc3ccc(OS(=O)(=O)c4ccc(C)cc4)cc3)c(S(=O)(=O)O)c2)cc1 (stereo not given) | 86.8% |
| Cc1c(C(N)=O)sc2ncn(CC(=O)NN=C3CCCCC3)c(=O)c12 | 109% |
| COc1ccc(Nc2nc(-c3cc(O)c(C)c(C)c3O)cs2)cc1 | -6.65% (active) |

| Compound | growth |
| --- | --- |
| NC(N)=NN=C(c1ccccc1)c1ccccc1 | -31.3% (active) |
| O=C(CSC(=S)n1cnnc1)NC(=O)c1ccccc1 | 119% |
| O=C1Nc2cc(Cl)ccc2/C1=C\c1ccc(OCc2ccccc2)cc1 | 98.5% |
| CCCCCCC(CC#N)(CCC)CCCC (stereo not given) | 101% |
| CN1CCN(CC(=O)Nc2nc(-c3cccc(NS(=O)(=O)c4cccc5c(N(C)C)cccc45)c3)cs2)CC1 | 38.7% |
| C#Cc1nc(C(=O)NCCC(=O)Nc2ccc(NC(=O)c3ccc(/C=C/C(=O)c4nccn4C)cc3)cc2)cs1 | 20.6% |
| COc1cc(-c2nc(Nc3nc4ccccc4s3)[nH]c(=O)c2C#N)cc(OC)c1O | 105% |
| N#Cc1c(NCc2ccccc2I)sc2c1CCCCC2 | 97.1% |
| C/C(=N/N=C(N)N)c1ccc(N)cc1 | 75.5% |
| Cc1cc(N/N=C/c2nc(-c3ccc(Cl)cc3)oc2C)c2cc(Br)ccc2n1 | -36.6% (active) |
| CC1(C)OC(=O)CC1=O | 100% |
| CCOC(=O)CSc1ncnc2c1c(-c1ccccc1)c(-c1ccccc1)n2-c1ccc(C)cc1 | 51.9% |
| COc1ccc(-c2cc(-c3nnc(SCC(=O)Nc4ccc(/C(C)=N\O)cc4)n3-c3ccccc3)c3cc(OC)ccc3n2)cc1 | 62.4% |
| O=C1CC(c2nc3ccccc3s2)CN1C1CCCCC1 (stereo not given) | 104% |
| Oc1ccccc1C=Nc1ccc(N2CCN(c3ccccc3)CC2)cc1 | 108% |
| COc1cccc2c1O/C(=C\c1c([N+](=O)[O-])ncn1C)C2=O | 101% |
| CCOC(=O)/C=C1\S/C(=N\Nc2cc(=O)[nH]c3ccc(Cl)cc23)N(c2ccccc2)C1=O | 80.8% |
| Cc1nnc2nc(N)[nH]n2c1=O | 108% |
| O=c1[nH]c(Cc2nc3ccccc3s2)nc2cc(Br)ccc12 | 92.4% |
| CCCCCCOc1ccc(/C=N/Nc2cc(C)nc3ccc(Br)cc23)cc1 | -78.6% (active) |
